According to paper PMC6919601, “Identification of Plasmodium dipeptidyl aminopeptidase allosteric inhibitors by high throughput screening” (PLoS ONE, 2019):
About 230 (0.21%) of roughly 110,000 compounds showed an effect of 50% or more. Only a selection was taken, and strong results are over-represented in it overall.

target: DPAP1 (Plasmodium falciparum, UniProt Q8IIJ9); assay: primary screen, percent inhibition; read by cleavage of a fluorogenic dipeptide substrate; higher = more effect of the substance; set-up: species or system P. falciparum D10 trophozoite lysates; single well
Sequence (Q8IIJ9 whole entry, looked up): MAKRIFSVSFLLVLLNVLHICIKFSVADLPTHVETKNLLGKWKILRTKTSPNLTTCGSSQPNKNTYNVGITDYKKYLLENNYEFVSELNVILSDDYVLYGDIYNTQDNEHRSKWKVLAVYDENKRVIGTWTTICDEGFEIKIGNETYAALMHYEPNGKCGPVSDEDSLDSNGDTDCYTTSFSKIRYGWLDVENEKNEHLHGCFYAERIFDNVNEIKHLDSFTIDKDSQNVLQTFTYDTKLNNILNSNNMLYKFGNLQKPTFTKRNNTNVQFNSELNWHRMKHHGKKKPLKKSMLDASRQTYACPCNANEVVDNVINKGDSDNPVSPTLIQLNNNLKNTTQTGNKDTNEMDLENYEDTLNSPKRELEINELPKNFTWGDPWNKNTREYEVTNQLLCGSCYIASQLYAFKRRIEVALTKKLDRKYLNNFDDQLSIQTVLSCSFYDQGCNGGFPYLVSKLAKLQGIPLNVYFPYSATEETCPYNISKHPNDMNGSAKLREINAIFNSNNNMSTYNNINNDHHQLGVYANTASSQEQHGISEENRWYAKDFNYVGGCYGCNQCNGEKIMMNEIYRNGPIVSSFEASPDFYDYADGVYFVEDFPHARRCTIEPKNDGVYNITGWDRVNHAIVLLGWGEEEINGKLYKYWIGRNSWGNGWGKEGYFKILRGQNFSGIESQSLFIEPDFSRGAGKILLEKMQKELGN
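Also: 30 min substrate incubation versus DMSO and 10 µM JCP410 controls.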

| Structure (SMILES) | % Inhibition @ 10 uM [%] |
| --- | --- |
| CCCCCCc1cc2cc(-c3csc(N)n3)c(=O)oc2cc1O | 1.12 |
| CCN(C(=O)c1ccco1)c1nc(-c2ccccc2)cs1 | 72.9 |
| Cc1c(C(=O)Nc2nc3c(s2)CCCC3)oc2ccccc12 | -2.85 |
| CC(=O)ON1C(=O)C(c2ccccc2)=C(c2ccccc2)C1=O | 82 |
| CCOc1ccc(C2CC(=O)N3CN(Cc4ccccc4)CSC3=C2C#N)cc1 (centres unmarked) | 48.5 |
| Cc1sc2ncn(CC(=O)NC3CCCC(C)C3C)c(=O)c2c1S(=O)(=O)N1CCC(C)CC1 (centres unmarked) | -4.67 |
| Cn1c2ccccc2c2nc3cc4ccccc4cc3nc21 | -2.54 |
| COc1cccc(C(=O)Nc2ccc(C(C)C)cc2)c1 | -1.25 |
| NC(=O)c1c(NC(=O)COc2ccccc2)sc2c1CCCCC2 | 1.88 |
| O=C1/C(=C/c2ccc3nccnc3c2)CN(Cc2ccccc2)C/C1=C\c1ccc2nccnc2c1 | 6.89 |
| CCN(CC)C1=NC(C(F)(F)F)(C(F)(F)F)N=C(c2ccc(OC)cc2)O1 | -3.53 |
| OC(c1ccccc1)c1nc2ccccc2n1CCc1ccccc1 (centres unmarked) | -2.92 |
| COc1cc(OC)cc(C(=O)Nc2ccc3c(c2)oc2ccccc23)c1 | -4.91 |
| Cc1nc2c(c(C)c1CCC(=O)N1CCN(C3CCCCC3)CC1)c(=O)n(C)c(=O)n2C | 52.7 |
| COc1cc(-c2nnc3sc(/C=C/c4ccco4)nn23)cc(OC)c1OC | 6.01 |
| COc1ccc2ccccc2c1C1CC(=O)N2CN(Cc3ccccc3)CSC2=C1C#N (centres unmarked) | 35.8 |
| COc1cc(C2c3c(-c4ccccc4O)n[nH]c3C(=O)N2Cc2ccco2)ccc1O (centres unmarked) | -3.12 |
| CSc1nc2n(n1)C(c1ccc(F)c(Br)c1)C1=C(O)CC(C)(C)CC1=N2 (centres unmarked) | -1.62 |
| CCn1c2ccc(F)cc2c2nnc(S)nc21 | 32.8 |
| C/N=C1/S/C(=C\c2ccc(N3Cc4ccccc4C3)cc2)C(=O)N1C | -5.19 |
| O=C(CSc1ccc(-c2cccs2)nn1)N1CCOCC1 | 5.85 |
| CCn1c(=S)[nH]c2sc3c(c2c1=O)CCCC3 | 42.2 |
| CCOc1ccc(C2C(C#N)=C(N)SC(N)=C2C#N)cc1OC | 57.7 |
| CC(C)C(NS(=O)(=O)c1cccs1)C(=O)NCc1ccccc1Cl (centres unmarked) | -4.07 |
| CN(C)CC1CSCCC1(O)c1ccccc1 (centres unmarked) | 85.1 |

| Structure (SMILES) | % Inhibition @ 10 uM [%] |
| --- | --- |
| Cc1ccccc1CSCC(=O)NC1CCCC1 | 2.15 |
| COc1ccc2nc3sc(C(=O)NCCCN4CCCC4=O)cc3cc2c1 | 84.6 |
| CCC(C(=O)Nc1nc2nc(C)cc(O)n2n1)c1ccccc1 (centres unmarked) | 0.401 |
| O=C(NCC1(c2ccccc2)CCCC1)c1noc2c1COc1ccccc1-2 | 47.2 |
| Nc1ccc(NC2=C(N3CCCCC3)C(=O)c3ccccc3C2=O)cc1 | 53.5 |
| Cc1cc(C(F)(F)F)nn1CC(=O)Nc1sc2c(c1C(N)=O)CCCCC2 | 54.5 |
| COc1ccc2cc3cc(C(=O)N(C)Cc4ccccc4)sc3nc2c1 | 0.402 |
| N#CC1=C(N)SC(N)=C(C#N)C1c1c(Cl)cccc1Cl | 28.7 |
| CCn1c(C)cc(/C=C2\NC(=O)N(CC(=O)Nc3ccc(F)cc3)C2=O)c1C | 0.528 |
| CCOc1ccc(C(=O)N(Cc2nc(-c3ccc(Cl)cc3)no2)C(C)C)cc1 | -1.84 |
| Cc1ccc(-c2nn3c(CC#N)nnc3c3ccccc23)cc1 | 6.38 |
| Cc1nc2c3ccccc3n3c(CCCC(=O)O)nnc3n2n1 | -2.92 |
| Cc1cccc(CCNC(=O)c2noc3c2COc2ccccc2-3)c1 | 75.2 |
| CCCCN(CC)C(=O)c1cc2cc3cc(OC)ccc3nc2s1 | -1.55 |
| CCCCNC(=O)CCc1nc2cccnc2n1Cc1ccccc1 | 3.96 |
| CCOc1ccc(N2CC(C(=O)Nc3ccc(Br)cc3C)CC2=O)cc1 (centres unmarked) | 4.05 |
| CCC(=O)Nc1ccc(Oc2ccc(NC(=O)CC)c(NC(=O)CC)c2)cc1 | 8.21 |
| CC1(C)Cc2c(c(N3CCOCC3)nc3sc(C(=O)N4CCCCC4)c(N)c23)CO1 | 3.93 |
| c1ccc2c(c1)OCC(c1nnc3sc(-c4ccncc4)nn13)O2 (centres unmarked) | 2.68 |
| CC(C)Cc1c(C#N)c(N)nc(SCC(=O)c2ccc(-c3ccccc3)cc2)c1C#N | 16.2 |
| NC(=O)c1sc2nc(N3CCOCC3)c3c(c2c1N)CCCC3 | 50.2 |
| O=C1c2cccc3cccc(c23)C(=O)N1O | 13.1 |
| COc1ccc(/C=C2\C(=N)N3N=C(S(C)(=O)=O)SC3=NC2=O)cc1 | -5.27 |
| CCCOc1ccc(C(=O)CCNC(C(=O)O)C(C)C)cc1 (centres unmarked) | 2.8 |
| O=c1[nH]c2sc3c(c2c(=O)n1-c1ccc(Cl)c(Cl)c1)CCC3 | -2.48 |
